# Test results from PubChem BioAssay (NCATS).
# Values without a mark were called inactive. Inconclusive results are not listed. Active and inactive are the calls of the source. The call rests on the fitted dose curve; in most records, active means well fitted curve in the direction sought with a large enough effect; inconclusive means small, poorly fitted or top-dose-only effect, or another doubt; inactive means no such curve, though single readings can be large; an effect the other way counts as inactive or inconclusive.
# Target: Cytochrome P450 1A2 (Homo sapiens) (UniProt P05177)
# Sequence (P05177 whole entry, looked up): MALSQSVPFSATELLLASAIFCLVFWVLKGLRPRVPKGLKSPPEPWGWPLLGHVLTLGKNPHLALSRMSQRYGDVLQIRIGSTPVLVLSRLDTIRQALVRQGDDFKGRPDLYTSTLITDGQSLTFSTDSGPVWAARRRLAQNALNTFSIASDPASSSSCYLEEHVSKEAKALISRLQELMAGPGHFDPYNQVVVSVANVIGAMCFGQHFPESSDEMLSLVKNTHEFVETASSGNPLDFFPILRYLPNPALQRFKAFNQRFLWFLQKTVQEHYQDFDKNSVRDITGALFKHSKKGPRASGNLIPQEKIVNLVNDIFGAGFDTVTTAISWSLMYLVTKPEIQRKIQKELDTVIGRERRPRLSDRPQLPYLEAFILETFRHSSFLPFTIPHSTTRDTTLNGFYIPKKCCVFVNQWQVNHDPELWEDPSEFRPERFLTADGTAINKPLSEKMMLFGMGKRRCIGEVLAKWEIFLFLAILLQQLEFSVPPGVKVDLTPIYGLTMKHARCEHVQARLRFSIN
# Experiment: qHTS for inhibitors of CYPIA2 against the NCATS DSHEA and TCM libraries (AID 1919976); further: potency means the concentration at half of the fitted maximal effect
# Conditions: recombinant CYP1A2 enzyme activity, luminescence; series mostly up to 37 µM
# In short: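 CYP1A2 + luciferin substrate, 100 mM KPO4-type buffer; cmpd 15 min RT; 1x NADPH regen, 30-45 min RT dark; detection reagent 30 min RT; luminescence. Minus-enzyme wells as background; furafylline intraplate control.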
row,Compound,Potency
1,Oc1cc(O)c2c(c1)O[C@@H](c1cc(O)c(O)c(O)c1)[C@H](O)C2,3.55 µM (active)
2,O=C(O[C@@H]1Cc2c(O)cc(O)cc2O[C@@H]1c1ccc(O)c(O)c1)c1cc(O)c(O)c(O)c1,inactive
3,CC1=C2[C@H](/C=C(\C)C(=O)O)CC[C@@H](C)[C@H]2CC1,inactive
4,C=C1CC[C@H]2C[C@@H]1C2(C)C,inactive
5,C=C1C[C@@]23CC[C@H]4[C@@](C)(CCC[C@@]4(C)C(=O)O[C@@H]4O[C@H](CO)[C@@H](O)[C@H](O)[C@H]4O[C@@H]4O[C@H](CO)[C@@H](O)[C@H](O)[C@H]4O)[C@@H]2CC[C@]1(O[C@@H]1O[C@H](CO)[C@@H](O)[C@H](O)[C@H]1O[C@@H]1O[C@H](CO)[C@@H](O)[C@H](O)[C@H]1O)C3,inactive
6,CC(C)=CCC[C@](C)(O[C@@H]1O[C@H](CO)[C@@H](O)[C@H](O)[C@H]1O)[C@H]1CC[C@]2(C)[C@@H]1[C@H](O)C[C@@H]1[C@@]3(C)CC[C@H](O)C(C)(C)[C@@H]3[C@@H](O[C@@H]3O[C@H](CO)[C@@H](O)[C@H](O)[C@H]3O)C[C@]12C,inactive
7,CCCCCC(=O)O,inactive
8,CC(C)(O)[C@@H]1CC[C@](C)([C@H]2[C@@H](O)C[C@@]3(C)[C@@H]4C[C@H](O)[C@H]5C(C)(C)[C@@H](O[C@@H]6OC[C@@H](O)[C@H](O)[C@H]6O[C@@H]6O[C@H](CO)[C@@H](O)[C@H](O)[C@H]6O)CC[C@@]56C[C@@]46CC[C@]23C)O1,inactive
9,O=C(/C=C/c1ccc(O)c(O)c1)OC1[C@H](O)CC(O)(C(=O)O)C[C@@H]1O (some centres undefined),inactive
10,COc1ccccc1/C=C/C=O,25.1 µM (active)
11,O=c1cc(-c2ccc(O)c(O)c2)oc2cc(O[C@@H]3O[C@@H](CO)[C@@H](O)[C@@H](O)[C@H]3O)cc(O)c12,3.98 µM (active)
12,Cc1ccc(O)c(O)c1,inactive
13,CCCCCCCC/C=C/CCCCCCCCCC(=O)O,inactive

# System: not listed separately
# Experiment: qHTS Counterscreen for compound interference against the NCATS DSHEA and TCM libraries (AID 1919978); further: % of control where 0% means no effect
# Conditions: firefly luciferase detection reagent interference, luminescence
# In short: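 Read-out is luminescence after 30 min at RT with luciferin detection reagent. Before that, compounds (19.5 nM to 39.8 uM final) sat 15 min at RT with 1 uM D-luciferin or 100 mM potassium phosphate buffer. PTC124 served as intraplate control.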
row,Compound,max response
1,Oc1cc(O)c2c(c1)O[C@@H](c1cc(O)c(O)c(O)c1)[C@H](O)C2,-5.21%
2,O=C(O[C@@H]1Cc2c(O)cc(O)cc2O[C@@H]1c1ccc(O)c(O)c1)c1cc(O)c(O)c(O)c1,2.25%
3,C=CCc1ccc(OC)c(OC)c1,-1.2%
4,C=C(C)C1CC=C(C)C(O)C1 (centres undefined),4.01%
5,CC1=C2[C@H](/C=C(\C)C(=O)O)CC[C@@H](C)[C@H]2CC1,1.69%
6,C=C1CC[C@H]2C[C@@H]1C2(C)C,0.51%
7,C=C1C[C@@]23CC[C@H]4[C@@](C)(CCC[C@@]4(C)C(=O)O[C@@H]4O[C@H](CO)[C@@H](O)[C@H](O)[C@H]4O[C@@H]4O[C@H](CO)[C@@H](O)[C@H](O)[C@H]4O)[C@@H]2CC[C@]1(O[C@@H]1O[C@H](CO)[C@@H](O)[C@H](O)[C@H]1O[C@@H]1O[C@H](CO)[C@@H](O)[C@H](O)[C@H]1O)C3,4.27%
8,CC(C)=CCC[C@](C)(O[C@@H]1O[C@H](CO)[C@@H](O)[C@H](O)[C@H]1O)[C@H]1CC[C@]2(C)[C@@H]1[C@H](O)C[C@@H]1[C@@]3(C)CC[C@H](O)C(C)(C)[C@@H]3[C@@H](O[C@@H]3O[C@H](CO)[C@@H](O)[C@H](O)[C@H]3O)C[C@]12C,2.82%
9,CC(=O)O[C@@H]1CC[C@@]2(C)[C@@H](CC[C@]3(C)[C@@H]2C(=O)C=C2[C@@H]4[C@@H](C)[C@H](C)CC[C@]4(C)CC[C@]23C)[C@@]1(C)C(=O)O,-0.124%
10,CCCCC/C=C/C/C=C/CCCCCCCC(=O)O,0.865%
11,CCCCCC(=O)O,-1.64%
12,CC(C)(O)[C@@H]1CC[C@](C)([C@H]2[C@@H](O)C[C@@]3(C)[C@@H]4C[C@H](O)[C@H]5C(C)(C)[C@@H](O[C@@H]6OC[C@@H](O)[C@H](O)[C@H]6O[C@@H]6O[C@H](CO)[C@@H](O)[C@H](O)[C@H]6O)CC[C@@]56C[C@@]46CC[C@]23C)O1,4.11%
13,O=C(/C=C/c1ccc(O)c(O)c1)OC1[C@H](O)CC(O)(C(=O)O)C[C@@H]1O (some centres undefined),-1.19%
14,COc1ccccc1/C=C/C=O,-3.3%
15,CCCCCCCCCCCC(=O)O,3.72%
16,C=C(C)[C@H]1CC=C(CO)CC1,2.16%
